Screen size: about 310,000 compounds; about 14,000 (4.5%) showed an effect of 50% or more. The effect is printed as a negative number. The sample as a whole holds a higher share of strong results than the screen did.
These molecules were tested against human ether-à-go-go-related gene (hERG) potassium channel (human, UniProt Q12809) (assay: primary screen, population patch clamp on CHO cells stably expressing hERG; higher = less effect of the substance).
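Note: peak tail current of the secondary pulse compared with the same well before compound.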

Sequence of human ether-à-go-go-related gene (hERG) potassium channel (Q12809 whole entry, looked up): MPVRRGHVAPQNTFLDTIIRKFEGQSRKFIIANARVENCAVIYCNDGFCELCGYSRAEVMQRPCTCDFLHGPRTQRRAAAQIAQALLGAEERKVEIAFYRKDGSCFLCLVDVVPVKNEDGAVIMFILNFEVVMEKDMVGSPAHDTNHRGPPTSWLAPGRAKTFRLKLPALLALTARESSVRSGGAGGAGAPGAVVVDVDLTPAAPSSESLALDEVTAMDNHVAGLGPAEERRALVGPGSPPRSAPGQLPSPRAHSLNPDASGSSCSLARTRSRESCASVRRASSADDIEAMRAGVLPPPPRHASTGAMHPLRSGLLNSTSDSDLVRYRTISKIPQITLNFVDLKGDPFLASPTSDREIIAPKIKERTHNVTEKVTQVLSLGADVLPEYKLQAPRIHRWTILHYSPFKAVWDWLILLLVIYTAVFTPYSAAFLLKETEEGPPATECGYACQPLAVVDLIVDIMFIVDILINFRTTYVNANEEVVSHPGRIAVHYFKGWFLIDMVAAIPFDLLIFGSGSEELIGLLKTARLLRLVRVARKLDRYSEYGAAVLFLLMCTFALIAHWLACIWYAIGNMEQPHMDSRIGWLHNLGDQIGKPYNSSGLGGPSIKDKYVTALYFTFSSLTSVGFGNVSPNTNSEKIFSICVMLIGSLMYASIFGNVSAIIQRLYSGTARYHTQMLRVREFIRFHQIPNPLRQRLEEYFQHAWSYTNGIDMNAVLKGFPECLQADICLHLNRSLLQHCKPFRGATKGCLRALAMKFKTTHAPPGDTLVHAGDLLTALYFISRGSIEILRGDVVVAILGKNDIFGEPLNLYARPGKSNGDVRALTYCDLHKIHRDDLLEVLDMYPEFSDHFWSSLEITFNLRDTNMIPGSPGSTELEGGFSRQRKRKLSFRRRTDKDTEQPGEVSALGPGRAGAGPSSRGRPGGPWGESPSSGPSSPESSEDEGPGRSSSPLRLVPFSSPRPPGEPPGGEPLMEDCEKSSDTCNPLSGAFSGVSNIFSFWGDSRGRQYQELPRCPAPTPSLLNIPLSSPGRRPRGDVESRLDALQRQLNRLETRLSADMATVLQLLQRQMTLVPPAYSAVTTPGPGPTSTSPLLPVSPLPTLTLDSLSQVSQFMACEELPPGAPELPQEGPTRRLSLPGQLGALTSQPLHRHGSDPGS

Row | SMILES | hERG current change (%, negative = inhibition) at 10uM [%]
1 | CCOC(=O)c1c(C)[nH]c(C)c1S(=O)(=O)NCC1CCN(Cc2ccc(C)cc2)CC1 | -60.2
2 | Cc1cc(OCC(=O)N2CCN(c3ccc(F)cc3)CC2)c2c(C)cc(=O)oc2c1 | 10.7
3 | CN(CCc1ccccn1)C(=O)Nc1ccc(F)cc1 | 12.7
4 | COc1cccc(NC(=O)CN(C)C(=O)c2oc3c(ccc4ccccc43)c2C)c1 | -0.74
5 | COc1ccc(CCNC(=O)c2ccc(-c3ccc([N+](=O)[O-])cc3)o2)cc1OC | -60.7
6 | O=C(NC(Cc1ccccc1)C(=O)O)/C(=C/c1ccc([N+](=O)[O-])cc1)NC(=O)c1ccco1 (stereo not shown) | 12.6
7 | O=C(Cc1ccccc1[N+](=O)[O-])N1CCN(c2ccccc2F)CC1 | 3.23
8 | Cc1[nH]c2ccccc2c1CN1CCC(CO)(Cc2ccccc2)CC1 | -47.6
9 | O=c1[nH]c(Sc2ccc([N+](=O)[O-])cc2[N+](=O)[O-])nc2ccccc12 | 9.99
10 | N#Cc1nc(-c2ccc(F)cc2)oc1NCCCn1ccnc1 | -49.3
11 | O=C(c1ccc(-n2cncn2)c([N+](=O)[O-])c1)N1CCN(S(=O)(=O)c2ccc(Cl)cc2)CC1 | -61.4
12 | O=C(c1cc(=O)[nH]c2ccccc12)N1CCN(c2cccc(C(F)(F)F)c2)CC1 | -27.1
13 | COc1ccc(C(=O)N/C(=C\c2ccco2)C(=O)NCCCn2ccnc2)cc1 | -19.7
14 | CC(C)Cn1cnc2sc3c(c2c1=N)CCCC3 | -25.2
15 | O=C1N(c2ccc(Cl)c(Cl)c2)CN(Cc2ccccc2)CN1n1cnnc1 | -25.9
16 | O=C(CCn1c(=S)oc2ccccc21)N1CCCCC1 | -7.1
17 | COc1cc2c(c(OC)c1OC)-c1c(cc3c(c1OC)OCO3)C1OC2[C@@H](C)[C@H]1C (stereo partly shown) | -4.76
18 | O=C(c1ccccc1)N1CCC(O)(c2ccc3c(c2)OCO3)CC1 | -12.4
19 | COc1cc(OC)c(OC)cc1CNCCc1ccc(OC)c(OC)c1 | -6.55
20 | Cc1occc1C(=O)NNC(=S)NCc1ccccc1 | 6.47
21 | CS(=O)(=O)c1ccc(Cl)c(NC(=O)COC(=O)c2cccc(S(=O)(=O)N3CCCCC3)c2)c1 | -30.9

Row | SMILES | hERG current change (%, negative = inhibition) at 10uM [%]
22 | CCC1(CC)C(=O)C2=C3C1[C@H](C(=O)OC)C=C(C(=O)OC)C[C@H]3[C@H]1C(=O)N(CC(=O)OC)C(=O)[C@H]1[C@H]2C (stereo partly shown) | 5.84
23 | Cc1c(C(=O)N2CCN(C(=O)c3ccco3)CC2)sc2nc(-c3ccc(F)cc3)cn12 | -76.9
24 | Cc1ccc(C(=O)c2c3ccc(C(F)(F)F)cc3[n+]([O-])n2CCC(N)=O)cc1 | -66.2
25 | O=C(NCc1ccc2c(c1)OCO2)Nc1ccc(Cl)cc1 | 5.12
26 | N=c1c(C(=O)NCCc2ccccc2)cc2c(=O)n3ccccc3nc2n1CCCN1CCOCC1 | -76.2
27 | Fc1cccc(-c2cc3nc4c(c(NCc5ccco5)n3n2)CCCC4)c1 | -33.2
28 | O=C(CSc1ccccn1)N1CCN(c2ncc(C(F)(F)F)cc2Cl)CC1 | -63.9
29 | S=c1[nH]nc(Nc2cccc3ccccc23)s1 | 16.3
30 | COc1ccc(S(=O)(=O)NCc2ccncc2)cc1NC(=O)c1ccccc1F | 18.7
31 | NC(=O)COC(=O)CC(NC(N)=O)c1ccc(Cl)cc1 (stereo not shown) | 17.6
32 | CCOC(=O)c1cnc2c(cnn2C)c1NCCCN(C)C | -51.7
33 | COc1ccc(C(=O)C[n+]2cccc(C)c2C)cc1[N+](=O)[O-].[Br-] | -13.2
34 | O=C(NCc1ccccc1)c1ccc[n+]([O-])c1 | 30.8
35 | c1ccc(Oc2ccc(-c3ccnc4ncnn34)cc2)cc1 | 10.7
36 | CCCN(CCC)CCCNC(=O)c1cc2cc3ccc(OC)cc3nc2o1 | -52.8
37 | O=C(O)c1cc(-c2ccc(Cl)cc2)n(-c2ccc(Cl)cc2)n1 | 38.2
38 | CCOC(=O)c1c(C)sc(Sc2ccc(Cl)cc2[N+](=O)[O-])c1OC | 11.3
39 | CCOC(=O)CCNC(=O)Nc1cc2nc(C)n(Cc3cccc(Cl)c3)c2nc1C | 4.33
40 | CCC(=O)N1CCc2cc(S(=O)(=O)NC(CC(C)C)C(=O)N3CCc4ccccc43)ccc21 (stereo not shown) | -2.28
41 | Cc1ccc(OCc2cc(C(=O)NC(C)Cc3cccc(C)n3)no2)cn1 (stereo not shown) | 17.8
42 | COc1ccc(OCCOC(=O)c2ccc(F)c(S(=O)(=O)N3CCOCC3)c2)cc1 | -13.8

Row | SMILES | hERG current change (%, negative = inhibition) at 10uM [%]
43 | CCS(=O)(=O)Nc1cccc(C2=NN(S(=O)(=O)c3ccc(C)cc3)C(c3ccco3)C2)c1 (stereo not shown) | 12.9
44 | Cc1ccc(C(=O)N/C(=C\c2cccs2)C(=O)N2CCOCC2)cc1C | -19
45 | Clc1ccc(Cl)c(OCCCCNCc2ccccc2)c1.O=C(O)C(=O)O | -71.5
46 | CCc1ccc(NC(=O)NCCN2CCc3ccccc3C2)cc1 | -54.7
47 | CC1CN(CCc2ccccc2)c2nc3c(c(=O)n(C)c(=O)n3C)n2C1 (stereo not shown) | -33.9
48 | O=C(CSc1ccc(-c2ccco2)nn1)Nc1ccccc1F | -43.4
49 | N#Cc1ccc(Cl)cc1NC(=O)COC(=O)[C@H](CCC(N)=O)NC(=O)c1ccc(F)cc1 | 1.75
50 | Cc1ccc(NCc2nnc(SCC(=O)N3CCCCC3)n2CC2CCCO2)c(C)c1 (stereo not shown) | -5.62
51 | CCn1c(-c2ccc(N(C)C)cc2)nc2ccccc21 | -50.3
52 | Cc1ccccc1/C=N/n1c(-c2ccccn2)n[nH]c1=S | 14.7
53 | Cc1ccc(-c2csc(NC(=O)C[n+]3cc(-c4ccccc4)n4c3CCC4)n2)cc1.[Cl-] | -57
54 | CCCCCCCC[n+]1cccc(C(=O)N(CC)CC)c1.[Br-] | 13
55 | COc1ccc(NC(=O)C2CCCN2S(=O)(=O)c2ccc3c(c2)CCC(=O)N3)c(OC)c1 (stereo not shown) | -16.8
56 | COc1ccc(C[C@H]2CN3C(=NC[C@@H]3C)N2CCNC(=O)CCC2CCCCC2)cc1 | -69
57 | COc1ccc(CC(=O)NC(C)C2COc3ccccc3O2)cc1OC (stereo not shown) | -0.81
58 | COCC(C)n1c(C)cc(C(=O)COC(=O)/C=C/c2cccc(F)c2)c1C (stereo not shown) | -31.6
59 | CCS(=O)(=O)NCc1csc(-c2ccccc2)n1 | 18
60 | COc1cccc(CN2CCN(c3ncccn3)CC2)c1OC | -3.3
61 | O=C1C2CSCN2C(=O)CN1CCCN1CCN(C(c2ccccc2)c2ccccc2)CC1 (stereo not shown) | -53.6

— publication PMC4336329 (PLoS ONE, 2015)
